According to the supplement of paper PMC7411054:

What was measured:
Assay in all cases: phenotypically active (imaging signature differs from DMSO and reproducible) at any of 0.3-9 uM (binary (1 = active, 0 = inactive)); higher = active
Conditions in all cases: treatment time: 24 h
[1] = test system: A549-ACTB-RAB5A
Procedure, shortened: (§1)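 Four wells per concentration (0.3, 1, 3 or 9 µM) were treated for 24 h in each of fifteen gene-edited reporter lines from A549, HepG2 and WPMY1 cells, then imaged live. After normalising live-cell features to solvent control wells, deviation was defined as ≥3 of 4 wells lying past the 95th percentile of control Euclidean distances. Reproducibility was defined as a median replicate Pearson correlation above the 95th percentile of non-replicates. Both had to hold for phenotypic activity.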

[2] = test system: A549-CANX-COX4
Procedure, shortened: as §1

[3] = test system: A549-GM130-SQSTM1
Procedure, shortened: as §1

[4] = test system: A549-TP53BP1-CLTA
Procedure, shortened: as §1

[5] = test system: A549-TUBA1B-RELA
Procedure, shortened: as §1

[6] = test system: HepG2-ACTB-RAB5A
Procedure, shortened: as §1

[7] = test system: HepG2-CANX-COX4
Procedure, shortened: as §1

[8] = test system: HepG2-GM130-SQSTM1
Procedure, shortened: as §1

[9] = test system: HepG2-TP53BP1-CLTA
Procedure, shortened: as §1

[10] = test system: HepG2-TUBA1B-RELA
Procedure, shortened: as §1

[11] = test system: WPMY1-ACTB-RAB5A
Procedure, shortened: as §1

[12] = test system: WPMY1-CANX-COX4
Procedure, shortened: as §1

[13] = test system: WPMY1-GM130-SQSTM1
Procedure, shortened: as §1

[14] = test system: WPMY1-TP53BP1-CLTA
Procedure, shortened: as §1

[15] = test system: WPMY1-TUBA1B-RELA
Procedure, shortened: as §1

Measured: phenotypically active

COC(=O)C(Cc1ccc(OCCn2c(=O)sc3cc(C(=O)c4ccccc4)ccc32)cc1)C(=O)OC
inactive: [1] 0 | [2] 0 | [3] 0 | [4] 0 | [5] 0 | [6] 0 | [7] 0 | [8] 0 | [9] 0 | [10] 0 | [11] 0 | [12] 0 | [13] 0 | [14] 0 | [15] 0

CNC[C@H](O)c1ccc(O)c(O)c1 [epinephrine]
inactive: [1] 0 | [2] 0 | [3] 0 | [4] 0 | [5] 0 | [6] 0 | [7] 0 | [8] 0 | [9] 0 | [10] 0 | [11] 0 | [12] 0 | [13] 0 | [14] 0 | [15] 0

COCc1nc2c([nH]1)c(=O)n(C)c(=O)n2CC(C)C
inactive: [1] 0 | [2] 0 | [3] 0 | [4] 0 | [5] 0 | [6] 0 | [7] 0 | [8] 0 | [9] 0 | [10] 0 | [11] 0 | [12] 0 | [13] 0 | [14] 0 | [15] 0

CC(C)(C#N)c1cc(Cn2cncn2)cc(C(C)(C)C#N)c1 [Anastrozole]
inactive: [1] 0 | [2] 0 | [3] 0 | [4] 0 | [5] 0 | [6] 0 | [7] 0 | [8] 0 | [9] 0 | [10] 0 | [11] 0 | [12] 0 | [13] 0 | [14] 0 | [15] 0

Cc1ccc(-c2cc(C(F)(F)F)nn2-c2ccc(S(N)(=O)=O)cc2)cc1 [celecoxib]
inactive: [1] 0 | [2] 0 | [3] 0 | [4] 0 | [5] 0 | [6] 0 | [7] 0 | [8] 0 | [9] 0 | [10] 0 | [11] 0 | [12] 0 | [13] 0 | [14] 0 | [15] 0

COc1ccc(Cl)cc1C(=O)NCCc1ccc(S(=O)(=O)NC(=O)NC2CCCCC2)cc1 [glyburide]
inactive: [1] 0 | [2] 0 | [3] 0 | [4] 0 | [5] 0 | [6] 0 | [7] 0 | [8] 0 | [9] 0 | [10] 0 | [11] 0 | [12] 0 | [13] 0 | [14] 0 | [15] 0

CC(C(=O)O)c1cccc(C(=O)c2ccccc2)c1 (stereo not given) [ketoprofen]
inactive: [1] 0 | [2] 0 | [3] 0 | [4] 0 | [5] 0 | [6] 0 | [7] 0 | [8] 0 | [9] 0 | [10] 0 | [11] 0 | [12] 0 | [13] 0 | [14] 0 | [15] 0

CC(C)[C@](O)(c1ccc2cc(OC(F)F)c(OC(F)F)cc2c1)c1c[nH]nn1
inactive: [1] 0 | [2] 0 | [3] 0 | [4] 0 | [5] 0 | [6] 0 | [7] 0 | [8] 0 | [9] 0 | [10] 0 | [11] 0 | [12] 0 | [13] 0 | [14] 0 | [15] 0

O=NN(CCCl)C(=O)NCCCl [carmustine]
inactive: [1] 0 | [2] 0 | [3] 0 | [4] 0 | [5] 0 | [6] 0 | [7] 0 | [8] 0 | [9] 0 | [10] 0 | [11] 0 | [12] 0 | [13] 0 | [14] 0 | [15] 0

N=C(N)Nc1nc(CSCCC(=N)NS(N)(=O)=O)cs1 [famotidine]
inactive: [1] 0 | [2] 0 | [3] 0 | [4] 0 | [5] 0 | [6] 0 | [7] 0 | [8] 0 | [9] 0 | [10] 0 | [11] 0 | [12] 0 | [13] 0 | [14] 0 | [15] 0

S=P(N1CC1)(N1CC1)N1CC1 [thiotepa]
inactive: [1] 0 | [2] 0 | [3] 0 | [4] 0 | [5] 0 | [6] 0 | [7] 0 | [8] 0 | [9] 0 | [10] 0 | [11] 0 | [12] 0 | [13] 0 | [14] 0 | [15] 0

O=C(O)c1cc(/N=N/c2ccc(S(=O)(=O)Nc3ccccn3)cc2)ccc1O [Sulfasalazine]
inactive: [1] 0 | [2] 0 | [3] 0 | [4] 0 | [5] 0 | [6] 0 | [7] 0 | [8] 0 | [9] 0 | [10] 0 | [11] 0 | [12] 0 | [13] 0 | [14] 0 | [15] 0
